HT1080 IDH1KD tx: kills HT-1080 cells with IDH1 knockdown | 360,000 compounds, 2% hits | HT-1080 IDH1 knockdown viability, ATP luminescence, 48 h | Potency, µM (titrated, usually from 46.1 µM), usual class: cytotoxic | AID 686971
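IDH1KD HT-1080 cells, 750/well, RPMI + 5% FBS; compound pinned after 2 h settling; 48 h, 37 °C; CellTiter-Glo luminescence; % activity normalised to DMSO and no-cell wells; curves fitted, classed by r2 and efficacy.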
KB-3-1 cytotox: kills parental KB-3-1 adenocarcinoma cells; KB-3-1 viability, CellTiter-Glo ATP luminescence, 72 h; Potency, µM (top dose mostly 46.1 µM), most hits filed as cytotoxic; 400,000 compounds, 1.4% hits; AID 1347075; note: nearly all actives have a fitted effect of over 60% in size
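Cytotoxicity in the drug-sensitive parental line KB-3-1 was scored as loss of CellTiter-Glo luminescence following 72 h incubation with compound. Values come from curve fitting of normalized concentration-response data.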
HT1080NT lethal: kills 2HG-producing HT-1080-NT fibrosarcoma cells; HT-1080-NT fibrosarcoma viability, CellTiter-Glo ATP luminescence, 48 h; Potency, µM (titrated, usually from 46.1 µM), most hits filed as cytotoxic; 360,000 compounds, 1.6% hits; AID 686970;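 note: NT is the 2HG producing partner of a matched IDH1 knockdown line; nearly all actives have a fitted effect of over 55% in size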
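HT-1080-NT fibrosarcoma cells (2HG-overproducing), 750 cells/well in RPMI with 5% FBS, dosed after 2 h and incubated 48 h at 37C. CellTiter-Glo luminescence normalized to DMSO and no-cell wells; concentration-response curves fitted and classed.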
KB-V1 cytotox: KB-V1 MDR subline cytotoxicity; KB-V1 MDR cells viability, CellTiter-Glo, 72 h; Potency, µM (series often up to 46.1 µM), most hits filed as cytotoxic; 400,000 compounds, 3.4% hits; note: nearly all actives have a fitted effect of over 60% in size
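Potencies derive from concentration-effect curves fitted to normalized luminescence (CellTiter-Glo) of KB-V1 cells treated for 72 h at 37 degrees C in phenol-red-free DMEM containing 10% FBS.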
DT40 TDP1 CPT: DT40-hTDP1 cell growth loss with CPT; chicken DT40 Tdp1-/-;hTDP1 cells + 20 nM CPT, ATP luminescence, 48 h; Potency, µM (doses to about 46.2 µM), most hits filed as inhibitors; 420,000 compounds, 12% hits; note: nearly all actives have a fitted effect of over 55% in size
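Chicken DT40 Tdp1-/- cells stably complemented with human TDP1 were seeded at 400 cells/well in medium containing 20 nM camptothecin, exposed to pin-transferred compounds, and grown at 37 °C for at least 48 hr. Viability was read as ATP luminescence.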
TDP1 cell noCPT: qHTS for Inhibitors of human tyrosyl-DNA phosphodiesterase 1 (TDP1): qHTS in cells in absence of CPT; AID 686978, 2013; Potency, µM (doses to about 46.2 µM), usual class: inhibitors; 420,000 compounds, 15% hits; DT40 Tdp1-/- hTDP1 cells, no CPT, ATP luminescence, 48 h; note: nearly all actives have a fitted effect of over 55% in size
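Growth of hTDP1-complemented DT40 Tdp1-knockout cells is measured by ATP luminescence after at least 48 hr compound exposure at 37 °C, with DMSO substituting for the 20 nM CPT used in the parallel screen.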
Large screens that a line does not name were inactive. A selection: hits, their analogues and other compounds. The true share with any hit is near 19%. Calls come from the whole dose curve; as a rule, active = well fitted curve in the direction sought with a large enough effect; inconclusive = small, poorly fitted or top-dose-only effect, or another doubt; inactive = no such curve, though single readings can be large; an effect the other way counts as inactive or inconclusive.

Cc1cc(N2CCCCC2)nc(SCC(=O)c2ccccc2)n1	KB-3-1 cytotox inconclusive, DT40 TDP1 CPT inconclusive, TDP1 cell noCPT 12µM
C/C(=N\NC(=O)c1ccc(N/N=C(\C)c2ccc(O)cc2)cc1)c1ccc(O)cc1	HT1080 IDH1KD tx inconclusive, DT40 TDP1 CPT 21µM, TDP1 cell noCPT 8.2µM
Cc1cc(C(=O)Nc2c(C)nn(Cc3ccc(F)cc3)c2C)on1	none
N=C1N(c2ccccc2)C(=S)C(=Nc2ccccc2)N1c1ccccc1	HT1080 IDH1KD tx inconclusive, DT40 TDP1 CPT 18.4µM, TDP1 cell noCPT 13µM
Cc1cc2oc(=O)cc(CN3CCCC3)c2cc1Cl	none
COc1ccc(OC)c(NC(=O)C2(C)CCN2Cc2ccccc2OC(F)F)c1 (centres undefined)	HT1080NT lethal inconclusive, DT40 TDP1 CPT inconclusive, TDP1 cell noCPT 16µM
CCC1=NN(C(=O)Cc2ccc([N+](=O)[O-])cc2)C(O)(C(F)(F)F)C1 (centres undefined)	TDP1 cell noCPT inconclusive
CCOC(=O)c1cnc(-n2nc(C)cc2C)nc1NCCO	KB-V1 cytotox inconclusive
Cn1c2c(sc1=O)CCC2	KB-3-1 cytotox inconclusive, KB-V1 cytotox inconclusive
CCc1ccccc1N(CC)C(=O)C(=O)Nc1ccc2nc3n(c(=O)c2c1)CCCCC3	DT40 TDP1 CPT inconclusive, TDP1 cell noCPT inconclusive (no result: HT1080 IDH1KD tx, HT1080NT lethal)
Cc1cc(C)n(-c2nc(C)nc(NCc3ccccc3)n2)n1	KB-3-1 cytotox inconclusive, KB-V1 cytotox inconclusive, DT40 TDP1 CPT 26µM, TDP1 cell noCPT 18µM
COc1ccc(-c2cc3nc(C)cc(-c4ccc(OC)cc4)n3n2)cc1	DT40 TDP1 CPT inconclusive, TDP1 cell noCPT inconclusive
Oc1c(CN2CCCC(C(F)(F)F)C2)cc(Cl)c2ccccc12 (centres undefined)	HT1080 IDH1KD tx inconclusive, HT1080NT lethal inconclusive, DT40 TDP1 CPT 18.4µM, TDP1 cell noCPT inconclusive
CC(=O)Nc1cccc(CNCc2cccc(NC(C)=O)c2)c1	none
Cn1c(=O)c2c(SCC(=O)Nc3ccc(F)cc3F)nc(C3CCCC3)nc2n(C)c1=O	DT40 TDP1 CPT inconclusive, TDP1 cell noCPT inconclusive (no result: HT1080 IDH1KD tx, HT1080NT lethal)
O=C(c1ccccc1F)N1CCC2CC1c1cc(N3CCCCC3)ccc12 (centres undefined)	DT40 TDP1 CPT inconclusive, TDP1 cell noCPT 18µM
CCNc1nc(C)nc2c1oc1ccccc12	DT40 TDP1 CPT 0.58µM
Cc1ccccc1-c1cc2nc(-c3ccc([N+](=O)[O-])cc3)cc(=O)n2[nH]1	none
CCN(CC)c1ccc2cc(-c3nnc(-c4ccncc4)o3)c(=O)oc2c1	DT40 TDP1 CPT 12µM, TDP1 cell noCPT 21µM
Cc1cc(Oc2ccc3ccccc3c2)nc(SCC(=O)c2ccccc2)n1	KB-3-1 cytotox 18µM, KB-V1 cytotox 16µM, DT40 TDP1 CPT 21µM, TDP1 cell noCPT 18µM
CCOC(=O)C1=C(C)NC(=O)NC1c1ccc(-c2ccc(F)cc2)o1 (centres undefined)	KB-V1 cytotox inconclusive
COc1ccc(CNC(=O)CCC2N=C3c4ccccc4N=C(SCc4cccc(F)c4)N3C2=O)cc1 (centres undefined)	DT40 TDP1 CPT inconclusive, TDP1 cell noCPT inconclusive (no result: HT1080 IDH1KD tx, HT1080NT lethal)
Cc1csc2nc(O)c(C(=O)NCc3ccc4c(c3)OCO4)c(=O)n12	KB-V1 cytotox inconclusive, DT40 TDP1 CPT inconclusive, TDP1 cell noCPT 23µM
CC1CC(C)CN(C(=S)NC2CCCCC2)C1 (centres undefined)	DT40 TDP1 CPT inconclusive, TDP1 cell noCPT 26µM
CCc1nnc(NC(=O)c2ccc(S(=O)(=O)N(CC(C)C)CC(C)C)cc2)o1	HT1080 IDH1KD tx inconclusive, KB-3-1 cytotox inconclusive, HT1080NT lethal inconclusive, KB-V1 cytotox inconclusive, DT40 TDP1 CPT 20.6µM, TDP1 cell noCPT 18.4µM
